Results on 21 compounds are retold here after PubChem BioAssay (EPA / NIEHS).

The nature of assay [1]: TOX21_p53_BLA_p2_viability: Viability Assessment in the Tox21 HCT-116 p53 Agonism Beta-lactamase Assay, Phase 2 (AID 2283591).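 Further: compound exposure lasted 16 h at 37 °C; actives lower the ATP signal meaning cytotoxicity.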 A digest of the protocol:
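Cytotoxicity readout: CellTiter-Glo ATP luminescence, 30 min at room temperature, after the beta-lactamase read. Cells were HCT116 exposed 16 h at 37C to compounds pin-transferred at 217-fold dilution from DMSO stocks.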

The target in assay [2] is Cellular tumor antigen p53 (Homo sapiens) (UniProt P04637). Nature of the assay: TOX21_p53_BLA_p2_ratio: Tox21 HCT-116 p53 Agonism Beta-lactamase Assay, Ratio, Phase 2 (AID 2283592). A digest of the protocol:
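HCT116 cells carrying a p53-responsive beta-lactamase reporter were plated, incubated 5 h at 37C, then dosed with compounds in DMSO (217-fold dilution) for 16 h. CCF4-AM substrate was added for 2 h at room temperature; the 460/530 nm emission ratio gave gain-of-signal activity relative to DMSO.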

Assay [3] in a line: TOX21_p53_BLA_p3_viability: Viability Assessment in the Tox21 HCT-116 p53 Agonism Beta-lactamase Assay, Phase 3 (AID 2283593).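 Further: cells exposed to compound for 16 h before reading.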 Summed up: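 Cellular ATP was quantified by CellTiter-Glo luminescence, read after 30 min at room temperature. Beforehand, HCT116 cells (4000/well) received compound 5 h post-seeding, 217-fold diluted from DMSO, then incubated 16 h at 37C.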
For assay [4], the target named is Cellular tumor antigen p53 (Homo sapiens) (UniProt P04637). As to the kind of experiment: TOX21_p53_BLA_p3_ratio: Tox21 HCT-116 p53 Agonism Beta-lactamase Assay, Ratio, Phase 3 (AID 2283596). A digest of the protocol: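 HCT116 p53-bla cells (4000/well) given compound in DMSO (217-fold dilution) after 5 h, incubated 16 h at 37C. CCF4-AM substrate 2 h at room temperature; 460/530 nm emission ratio, gain fitted against DMSO.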

Assay [5] in a line: TOX21_p53_BLA_p4_viability: Viability Assessment in the Tox21 HCT-116 p53 Agonism Beta-lactamase Assay, Phase 4 (AID 2283597).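 Further: hits lower the luminescence signal meaning cytotoxicity.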 A digest of the protocol:
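HCT116 p53-bla cells (4000/well) rested 5 h at 37C, then received compounds in DMSO (217-fold dilution) for 16 h at 37C, 5% CO2. CellTiter-Glo was added after the CCF4-AM read, and luminescence was read after 30 min at room temperature.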

Assay [6] has as its target Cellular tumor antigen p53 (Homo sapiens) (UniProt P04637). As to the kind of experiment: TOX21_p53_BLA_p5_ratio: Tox21 HCT-116 p53 Agonism Beta-lactamase Assay, Ratio, Phase 5 (AID 2283599). Summed up:
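Beta-lactamase reporter ratio (blue 460 nm over green 530 nm, 405 nm excitation) after 2 h CCF4-AM loading, in HCT-116 cells exposed 16 h at 37 C to compounds pinned at 217-fold dilution. Increases relative to DMSO baseline scored.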

Assay [7] can be described thus: TOX21_p53_BLA_p5_viability: Viability Assessment in the Tox21 HCT-116 p53 Agonism Beta-lactamase Assay, Phase 5 (AID 2283600). A digest of the protocol: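 Cells were plated at 4000/well, rested 5 h at 37C, then given compounds in DMSO (217-fold dilution) for 16 h at 37C, 5% CO2. Following the CCF4-AM beta-lactamase read, CellTiter-Glo was added and luminescence was read after 30 min at room temperature.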

For assay [8], the target named is Cellular tumor antigen p53 (Homo sapiens) (UniProt P04637). As to the kind of experiment: TOX21_p53_BLA_p4_ratio: Tox21 HCT-116 p53 Agonism Beta-lactamase Assay, Ratio, Phase 4 (AID 2283601). A digest of the protocol: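 Signal is the blue/green (460nm/530nm) ratio of cleaved versus uncleaved CCF4-AM substrate, read after 2 h substrate loading. Cells were HCT116 carrying the p53-responsive beta-lactamase reporter, dosed 16 h at 37C, 5% CO2; CellTiter-Glo measured in parallel.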

Inconclusive results are not listed. Activity calls are given as the source filed them. How the source made its calls: active means hit-call score of the fitted dose curve at least 0.9, where 1 is the maximum; inconclusive means response in the unintended direction; inactive means score below 0.9.

The AC50 is the concentration at which the activity in the assay is half-maximal.

Cellular tumor antigen p53 (Homo sapiens), sequence (P04637 whole entry, looked up): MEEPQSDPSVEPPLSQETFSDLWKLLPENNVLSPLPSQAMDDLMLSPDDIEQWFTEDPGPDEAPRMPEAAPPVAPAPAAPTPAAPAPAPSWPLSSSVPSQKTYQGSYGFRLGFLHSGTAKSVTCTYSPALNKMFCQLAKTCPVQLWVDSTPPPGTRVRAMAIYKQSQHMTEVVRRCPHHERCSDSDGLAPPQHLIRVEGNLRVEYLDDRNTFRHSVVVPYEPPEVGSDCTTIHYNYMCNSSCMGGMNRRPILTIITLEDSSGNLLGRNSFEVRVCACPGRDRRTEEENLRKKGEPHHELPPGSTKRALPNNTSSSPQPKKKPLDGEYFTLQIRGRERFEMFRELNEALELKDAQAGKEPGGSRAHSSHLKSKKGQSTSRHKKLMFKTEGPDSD

As for `CCCCCCCCCCCCCC[N+](C)(C)Cc1ccccc1`, the call in assay [1], in assay [2], in assay [3], in assay [4] and in assay [7] was inactive. Besides, the values for the AC50 in assay [5], in assay [6] and in assay [8] were 27.9 µM (active), 40.8 µM (active) and 43.7 µM (active), respectively.

With `CCCCCCCCCCCC[n+]1ccc2ccccc2c1`, the AC50 is 33.6 µM (active) in assay [1]; 11 µM (active) in assay [2]; 35.9 µM (active) in assay [3]; 15 µM (active) in assay [4]; 23 µM (active) in assay [5]; 28.5 µM (active) in assay [6]. Further, the AC50 in assay [7] is 33.4 µM (active); in assay [8], 21.8 µM (active).

In the case of `CC(C)COCC(CN(Cc1ccccc1)c1ccccc1)N1CCCC1` (stereo not drawn), the outcome in assay [1], in assay [2], in assay [3], in assay [4], in assay [5] and in assay [6] was inactive. The compound was classed as inactive in assay [7] and in assay [8].

Regarding `N[C@H](C(=O)O)[C@@H]1CC(Cl)=NO1`, the AC50 in assay [1] was 15.8 µM (active); in assay [2] it was 5.51 µM (active); in assay [3] it was 9.5 µM (active); in assay [4] it was 5.91 µM (active); in assay [5], 13.7 µM (active); in assay [6], 5.35 µM (active). For the same compound, the AC50 in assay [7] is 11.4 µM (active); in assay [8], 5.46 µM (active).

On to `C[n+]1cc2c3c(ccc2c2ccc4cc5c(cc4c21)OCO5)OCO3`, for which the AC50 in assay [1] was 4.28 µM (active); in assay [2], 4.96 µM (active); in assay [3] it was 2.31 µM (active); in assay [4], 2.32 µM (active); in assay [5], 3.64 µM (active); in assay [6], 5.66 µM (active). Besides, the AC50 was 5.48 µM (active) in assay [7] and 9.14 µM (active) in assay [8].

For `CC(C)=CCC1C(=O)N(c2ccccc2)N(c2ccccc2)C1=O`, the AC50 in assay [1] is 32.6 µM (active); in assay [2], 7.19 µM (active); in assay [3] it was 34.3 µM (active); in assay [4], 10.2 µM (active); in assay [5] it was 33.5 µM (active); in assay [6], 7.67 µM (active). Besides, the AC50 in assay [7] was 42.1 µM (active). The outcome in assay [8] was inactive.

With `N=C(N)c1ccc(OCCCOc2ccc(C(=N)N)cc2)cc1`, the call in assay [1], in assay [2], in assay [3], in assay [4], in assay [5] and in assay [6] was inactive. Moreover, the call in assay [7] and in assay [8] was inactive.

With `C[C@@H]1CN(CCCn2c3ccccc3c3ccccc32)C[C@H](C)N1`, the outcome in assay [1], in assay [2], in assay [3], in assay [4], in assay [6] and in assay [7] was inactive. In addition, the outcome in assay [8] was inactive. Moreover, in assay [5], the AC50 was 28.9 µM (active).

In the case of `COc1cc(C(=O)NS(=O)(=O)c2ccccc2C)ccc1Cc1cn(C)c2ccc(NC(=O)OC3CCCC3)cc12`, the AC50 is 14.2 µM (active) in assay [1]; 7.01 µM (active) in assay [2]; 7.45 µM (active) in assay [3]; 8.2 µM (active) in assay [4]; 8.18 µM (active) in assay [5]; 12.9 µM (active) in assay [6]. For the same compound, the AC50 in assay [7] was 10.1 µM (active); in assay [8] it was 9.98 µM (active).

As for `CCN(CC)CCCN(c1ccccc1)C1Cc2ccccc2C1`, the AC50 in assay [1] is 9.12 µM (active); in assay [2], 23.3 µM (active); in assay [3], 26.6 µM (active); in assay [4], 36.3 µM (active); in assay [5], 2.11 µM (active); in assay [6], 36.7 µM (active). In addition, the AC50 in assay [7] is 30.6 µM (active); in assay [8] it was 23 µM (active).

For `CC[C@H]1CN2CCc3cc(OC)c(OC)cc3[C@@H]2C[C@@H]1C[C@H]1NCCc2cc(OC)c(OC)cc21`, the compound was called inactive in assay [1], in assay [2], in assay [3], in assay [4], in assay [5] and in assay [6]. Further, the compound was called inactive in assay [7] and in assay [8].

Take `O=C(O)c1ccccc1[N+](=O)[O-]`: the call in assay [1], in assay [3], in assay [4], in assay [5], in assay [7] and in assay [8] was inactive. Besides, the AC50 in assay [2] was 73.7 µM (active); in assay [6] it was 86.4 µM (active).

Regarding `C=CC(OCC)OCC`, the compound was classed as inactive in assay [1], in assay [2], in assay [3], in assay [4], in assay [5] and in assay [6]. In addition, the result in assay [7] and in assay [8] was inactive.

Consider `CC(=O)[C@@]1(O)CC[C@H]2[C@@H]3C=C(Cl)C4=CC(=O)CC[C@]4(C)[C@H]3CC[C@@]21C`, for which the call in assay [1], in assay [3], in assay [4] and in assay [7] was inactive. Besides, the AC50 is 37 µM (active) in assay [2], 23 µM (active) in assay [5], 37.9 µM (active) in assay [6] and 37.8 µM (active) in assay [8].

As to `OC[C@]1(O)OC[C@@H](O)[C@H](O)[C@@H]1O`, the outcome in assay [1], in assay [2], in assay [3], in assay [4], in assay [5] and in assay [6] was inactive. Moreover, the call in assay [7] and in assay [8] was inactive.

As for `CCOC(=O)Nc1ccc(NCc2ccc(F)cc2)nc1N`, the call in assay [1], in assay [2], in assay [3], in assay [4], in assay [5] and in assay [6] was inactive. The call in assay [7] and in assay [8] was inactive.

In the case of `O=S(c1cc(Cl)cc(Cl)c1O)c1cc(Cl)cc(Cl)c1O`, the compound was classed as inactive in assay [1], in assay [3], in assay [5], in assay [6] and in assay [7]. For the same compound, the values for the AC50 in assay [2], in assay [4] and in assay [8] were 16.2 µM (active), 6.85 µM (active) and 15.1 µM (active), respectively.

For `COc1ccc(CN2CCN(C(c3ccc(F)cc3)c3ccc(F)cc3)CC2)c(OC)c1OC`, the AC50 in assay [1], in assay [3] and in assay [5] was 23 µM (active) each time. For the same compound, the outcome in assay [2], in assay [4], in assay [6], in assay [7] and in assay [8] was inactive.

Take `Cc1cc2nc(N)sc2cc1C`: the compound was called inactive in assay [1], in assay [2], in assay [3], in assay [4], in assay [5] and in assay [6]. Further, the result in assay [7] and in assay [8] was inactive.

With `COc1cc(N)c(Cl)cc1C(=O)NC1CCN(CCCOc2ccc(F)cc2)CC1OC` (stereo not drawn), the compound was classed as inactive in assay [1], in assay [2], in assay [3], in assay [4], in assay [5] and in assay [6]. The result in assay [7] and in assay [8] was inactive.

Consider `COc1c(Br)cc(Br)c(C)c1Br`, for which the outcome in assay [1], in assay [2], in assay [3], in assay [4], in assay [5] and in assay [6] was inactive. In addition, the call in assay [7] and in assay [8] was inactive.
